# Measurements published in PubChem BioAssay (NCATS).
# Inconclusive results are not listed. Entries that show only a call come without a potency. Active and inactive are the calls of the source. Unless noted, calls follow the shape of the dose curve; as a rule, active = well fitted curve in the direction sought with a large enough effect; inconclusive = small, poorly fitted or top-dose-only effect, or another doubt; inactive = no such curve, though single readings can be large; an effect the other way counts as inactive or inconclusive.
# Tests used:
# [1] = biological target: Calcium and integrin-binding protein 1 (Homo sapiens) (UniProt Q99828); assay: Primary qHTS for Identification of Calcium Integrin Binding Protein 1 (CIB1) Competitor (AID 1508620);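 also: GST tagged CIB1 binding a fluorescein labelled alphaIIb integrin peptide tracer; top concentration of the series differs between compounds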
# Summary of the method: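 CIB1-GST (1 uM final) and compound incubated 15 min at room temperature before adding FITC-alphaIIb peptide tracer (100 nM final). Competition for binding read by fluorescence polarization (ex 480, em 540) after another 15 min at room temperature.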
# [2] = Primary qHTS for small molecule stabilizers of the endoplasmic reticulum resident proteome: Secreted ER Calcium Modulated Protein (SERCaMP) assay (AID 1508630)
# Summary of the method: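 GLuc-SERCaMP-expressing SH-SY5Y cells, pretreated 16 h with compound, are challenged with thapsigargin to empty ER calcium stores; after 4 h, coelenterazine is added directly to the medium and luminescence is imaged.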
# [3] = Counterscreen qHTS for small molecule stabilizers of the endoplasmic reticulum resident proteome: GLuc-NoTag assay (AID 1508627); also: potency is read from the fitted curve at half-maximal effect
# Summary of the method: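 Luminescence of Gaussia luciferase secreted into the medium (coelenterazine, 0.07x final, unlysed cells) was the read-out. Human SH-SY5Y neuroblastoma cells constitutively secreting untagged GLuc received compound for 19 h, then 100 nM thapsigargin for 4 h.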
# [4] = Confirmatory qHTS for small molecule stabilizers of the endoplasmic reticulum resident proteome: Secreted ER Calcium Modulated Protein (SERCaMP) assay (AID 1508628); also: series mostly up to about 76 µM; nearly all actives have a fitted effect of over 40% in size
# Summary of the method: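 SH-SY5Y cells stably expressing GLuc-SERCaMP, treated 16 h with compound (primary 1.53, 7.67, 38.3 uM; confirmation 11 concentrations, up to 76.6 uM), then 100 nM thapsigargin for 4 h. Secreted Gaussia luciferase in medium read by coelenterazine luminescence.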
# [5] = biological target: Calcium and integrin-binding protein 1 (Homo sapiens) (UniProt Q99828); assay: Confirmatory qHTS for Identification of Calcium Integrin Binding Protein 1 (CIB1) Competitor (AID 1508617); also: potency is read from the fitted curve at half-maximal effect; nearly all actives have a fitted effect of over 65% in size
# Summary of the method: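 Fluorescence polarization competition: CIB1-GST (1 uM final) in 5 mM HEPES pH 7.4, 125 mM NaCl, 5 mM CaCl2, 0.01% Tween20 preincubated 15 min RT with compound (up to 114 uM), then FITC-alphaIIb peptide (100 nM) added, 15 min RT.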
# [6] = biological target: Cytochrome P450 2D6 (Homo sapiens) (UniProt P10635); assay: Cytochrome P450 family 2 subfamily D member 6 (CYP2D6) small molecule antagonists: luciferase biochemical (cell-free) qHTS assay (AID 1645840; active = well fitted curve in the direction sought with a large enough effect in the repeat runs; an effect the other way counts as inactive or inconclusive; also: nearly all actives have a fitted effect of over 55% in size; also: potency is read from the fitted curve at half-maximal effect)
# Summary of the method: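 P450-Glo luminescent screen: recombinant CYP2D6 enzyme–proluciferin substrate mix preincubated with compound 10 min at room temperature, then NADPH regeneration added for 1 h at room temperature. Detection reagent added for 20 min; luciferin light read as relative luminescence units.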
# [7] = biological target: Cytochrome P450 2C9 (Homo sapiens) (UniProt P11712); assay: Cytochrome P450 family 2 subfamily C member 9 (CYP2C9) small molecule antagonists: luciferase biochemical (cell-free) qHTS assay (AID 1645842; active = well fitted curve in the direction sought with a large enough effect in the repeat runs; an effect the other way counts as inactive or inconclusive; also: nearly all actives have a fitted effect of over 55% in size; also: potency is read from the fitted curve at half-maximal effect)
# Summary of the method: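 Luminescence, after 20 min with luciferin detection reagent, reflected CYP2C9 turnover during a 1 h NADPH-driven reaction at 37C. Enzyme-substrate mix contained 0.4% bovine serum albumin and was preincubated with compound 10 min at room temperature.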
# [8] = biological target: Cytochrome P450 3A4 (Homo sapiens) (UniProt P08684); assay: Cytochrome P450 family 3 subfamily A member 4 (CYP3A4) small molecule antagonists: luciferase qHTS assay (AID 1645841; active = well fitted curve in the direction sought with a large enough effect in the repeat runs; an effect the other way counts as inactive or inconclusive; also: nearly all actives have a fitted effect of over 45% in size)
# Summary of the method: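 Luminescent CYP3A4 activity readout: compounds plus enzyme-substrate mix 10 min at room temperature, reaction started with NADPH regenerating system for 1 h, stopped with detection reagent, read after 20 min. Ketoconazole served as control.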
# Cytochrome P450 2D6 (Homo sapiens), sequence (P10635 whole entry, looked up): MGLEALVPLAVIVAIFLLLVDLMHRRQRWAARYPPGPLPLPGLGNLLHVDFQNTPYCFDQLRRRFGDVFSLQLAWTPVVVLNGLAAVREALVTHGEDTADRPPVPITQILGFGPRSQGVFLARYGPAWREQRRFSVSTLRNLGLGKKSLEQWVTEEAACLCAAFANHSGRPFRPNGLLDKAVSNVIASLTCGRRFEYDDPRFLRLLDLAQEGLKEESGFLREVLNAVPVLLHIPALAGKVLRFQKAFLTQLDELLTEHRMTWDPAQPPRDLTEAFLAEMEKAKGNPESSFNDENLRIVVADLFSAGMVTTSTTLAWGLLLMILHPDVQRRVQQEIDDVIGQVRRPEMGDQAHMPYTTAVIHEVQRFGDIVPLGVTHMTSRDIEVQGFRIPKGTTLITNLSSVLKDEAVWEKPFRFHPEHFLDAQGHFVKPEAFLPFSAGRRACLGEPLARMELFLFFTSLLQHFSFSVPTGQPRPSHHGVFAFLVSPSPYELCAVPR
# Cytochrome P450 2C9 (Homo sapiens), sequence (P11712 whole entry, looked up): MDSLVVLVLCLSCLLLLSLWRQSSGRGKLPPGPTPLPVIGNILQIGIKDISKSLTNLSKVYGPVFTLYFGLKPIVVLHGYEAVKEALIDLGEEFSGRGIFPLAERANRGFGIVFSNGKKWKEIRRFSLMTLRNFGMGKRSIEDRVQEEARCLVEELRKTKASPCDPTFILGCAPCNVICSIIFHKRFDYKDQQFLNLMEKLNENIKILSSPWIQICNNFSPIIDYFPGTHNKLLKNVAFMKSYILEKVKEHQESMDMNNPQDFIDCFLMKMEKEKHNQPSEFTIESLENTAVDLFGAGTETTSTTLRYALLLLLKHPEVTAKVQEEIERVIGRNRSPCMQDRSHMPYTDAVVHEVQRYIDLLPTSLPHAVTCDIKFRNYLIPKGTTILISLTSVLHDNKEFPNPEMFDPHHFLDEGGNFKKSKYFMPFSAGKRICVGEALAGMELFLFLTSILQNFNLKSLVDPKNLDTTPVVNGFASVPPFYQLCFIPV
# Calcium and integrin-binding protein 1 (Homo sapiens), sequence (Q99828 whole entry, looked up): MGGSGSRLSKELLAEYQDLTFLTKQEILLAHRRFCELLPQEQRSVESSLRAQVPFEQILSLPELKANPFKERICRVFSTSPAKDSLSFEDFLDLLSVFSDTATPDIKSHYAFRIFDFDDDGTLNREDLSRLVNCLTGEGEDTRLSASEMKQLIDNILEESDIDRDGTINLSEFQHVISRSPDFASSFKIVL
# Cytochrome P450 3A4 (Homo sapiens), sequence (P08684 whole entry, looked up): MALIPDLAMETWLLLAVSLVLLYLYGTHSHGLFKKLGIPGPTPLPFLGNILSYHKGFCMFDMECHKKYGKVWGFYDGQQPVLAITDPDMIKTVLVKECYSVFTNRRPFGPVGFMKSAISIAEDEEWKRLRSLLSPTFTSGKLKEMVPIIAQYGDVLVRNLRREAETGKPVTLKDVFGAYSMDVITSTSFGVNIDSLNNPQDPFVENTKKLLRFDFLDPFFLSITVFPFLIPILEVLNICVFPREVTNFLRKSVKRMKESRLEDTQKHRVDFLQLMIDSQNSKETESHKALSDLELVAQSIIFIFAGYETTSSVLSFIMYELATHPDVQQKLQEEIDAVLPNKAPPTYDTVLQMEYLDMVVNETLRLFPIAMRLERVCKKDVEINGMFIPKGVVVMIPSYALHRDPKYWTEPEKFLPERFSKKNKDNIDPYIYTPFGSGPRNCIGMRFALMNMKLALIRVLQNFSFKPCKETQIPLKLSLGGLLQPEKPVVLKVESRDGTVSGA
compound,measurement,setting,value
Cc1cn2c(-c3cn[nH]c3)cnc2c(Nc2ccc(C(=O)N3CCNCC3)cc2F)n1,outcome,[1],inactive
same,Potency,[2],inactive
CC=C1NC(=O)[C@H]2CSSCCC=C[C@H](CC(=O)N[C@H](C(C)C)C(=O)N2)OC(=O)[C@H](C(C)C)NC1=O,outcome,[1],inactive
same,Potency,[2],inactive
CC(=O)Nc1nc(C)c(-c2ccc(Cl)c(S(=O)(=O)NCCO)c2)s1,outcome,[1],inactive
COc1cc(C(C)C)c2c(c1)S(=O)(=O)N(COc1cc(=O)n3cccc(OCCN4CCCCC4)c3n1)C2=O,outcome,[1],inactive
same,Potency,[3],39.8 µM (active)
same,outcome,[4],inactive
same,Potency,[2],inactive
CC(C)(C)OC(=O)Nc1ccc(-c2cc(C(=O)NCCCCCCC(=O)NO)no2)cc1,outcome,[1],inactive
same,Potency,[2],inactive
C1=CCOCc2cc(ccc2OCCN2CCCC2)Nc2nccc(n2)-c2cccc(c2)OCC1,outcome,[1],inactive
same,Potency,[2],inactive
CCC[C@H](NC(=O)C(C#N)=Cc1cccc(Br)n1)c1ccccc1,outcome,[1],inactive
same,Potency,[2],inactive
Cn1cc(-c2[nH]c3cc(NC(=O)[C@H](N)C4CCCCC4)cc4c3c2C=NNC4=O)cn1,Potency,[5],50.1 µM (active)
same,Potency,[2],inactive
same,Potency,[6],inactive
same,Potency,[7],9.52 µM (active)
Cc1cccc(C=NNc2cc(N3CCOCC3)nc(OCCc3ccccn3)n2)c1,outcome,[1],inactive
same,Potency,[2],inactive
COC(=O)Nc1nc2ccc(C(=O)c3ccc(F)cc3)cc2[nH]1,outcome,[1],inactive
same,Potency,[2],inactive
COc1cc2c(cc1-c1c(C)noc1C)ncc1[nH]c(=O)n([C@H](C)c3ccccn3)c12,outcome,[1],inactive
same,Potency,[2],inactive
O=C(O)c1ccc2cc(-c3ccc(O)c(C45CC6CC(CC(C6)C4)C5)c3)ccc2c1,outcome,[1],inactive
same,Potency,[2],inactive
COc1cc2c(Nc3ccc(NC(=O)c4ccccc4)cc3)ncnc2cc1OCCCN1CCOCC1,outcome,[1],inactive
same,Potency,[2],inactive
CCCCN1CCC(CNC(=O)c2c3n(c4ccccc24)CCCO3)CC1,outcome,[1],inactive
same,Potency,[2],inactive
Cc1nc(N)ncc1-c1nc(N2CCOCC2)c2sc(C(C)(C)O)cc2n1,outcome,[1],inactive
same,Potency,[2],inactive
COC(=O)Nc1ccc(-c2nc(N3CCOCC3)c3cnn(C4CCN(Cc5cccnc5)CC4)c3n2)cc1,outcome,[1],inactive
same,Potency,[2],inactive
CCn1nnc2c(N3CCOCC3)nc(-c3ccc(NC(=O)Nc4ccc(C(=O)N5CCN(C)CC5)cc4)cc3)nc21,outcome,[1],inactive
same,Potency,[2],inactive
NC(=O)Nc1cc(-c2cccc(F)c2)sc1C(=O)N[C@H]1CCCNC1,outcome,[1],inactive
same,Potency,[2],inactive
CN(C)CC=CC(=O)Nc1cc2c(Nc3ccc(F)c(Cl)c3)ncnc2cc1O[C@H]1CCOC1,outcome,[1],inactive
same,Potency,[2],inactive
O=C(C=Cc1cccnc1)NCCCCC1CCN(C(=O)c2ccccc2)CC1,outcome,[1],inactive
same,Potency,[2],inactive
Cc1ccc(S(=O)(=O)Nc2cc(Cl)ccc2C(=O)Nc2nc(-c3ccccc3)cs2)cc1,outcome,[1],inactive
Cn1c(=O)n(-c2ccc(C(C)(C)C#N)cc2)c2c3cc(-c4cnc5ccccc5c4)ccc3ncc21,outcome,[1],inactive
same,Potency,[2],inactive
CC(C)(C)NC(=O)[C@H]1CN(Cc2cccnc2)CCN1C[C@@H](O)C[C@@H](Cc1ccccc1)C(=O)N[C@H]1c2ccccc2C[C@H]1O,outcome,[1],inactive
same,Potency,[2],inactive
Cn1c2ccccc2c2c3c(c4c5ccccc5n(CCC#N)c4c21)CNC3=O,outcome,[1],inactive
same,Potency,[2],inactive
COc1c(OCCCN2CCOCC2)ccc2c3n(c(=NC(=O)c4cnc(N)nc4)nc12)CCN3,outcome,[1],inactive
same,Potency,[2],inactive
same,Potency,[6],inactive
same,outcome,[8],inactive
same,Potency,[7],inactive
CCCCc1nc2cc(C=CC(=O)NO)ccc2n1CCN(CC)CC,outcome,[1],inactive
same,Potency,[2],inactive
same,Potency,[6],12 µM (active)
COc1c(N2C[C@@H]3CCCN[C@H]3C2)c(F)cc2c(=O)c(C(=O)O)cn(C3CC3)c12,outcome,[1],inactive
same,Potency,[2],inactive
same,Potency,[6],inactive
same,Potency,[7],inactive
COc1cc(C)c(Sc2cnc(NC(=O)c3ccc(CNC(C)C(C)C)cc3)s2)cc1C(=O)N1CCN(C(C)=O)CC1 (stereo unspecified),outcome,[1],inactive
same,Potency,[2],inactive
same,Potency,[6],21.3 µM (active)
same,Potency,[7],0.536 µM (active)
O=C(CCCCCCNC(=O)c1cnc(N(c2ccccc2)c2ccccc2)nc1)NO,outcome,[1],inactive
same,Potency,[2],inactive
Cc1cc(Nc2cc(N3CCN(C)CC3)nc(C=Cc3ccccc3)n2)n[nH]1,outcome,[1],inactive
same,Potency,[2],inactive
CN1CCN(c2ccc3nc(-c4c(N)c5c(F)cccc5[nH]c4=O)[nH]c3c2)CC1,outcome,[1],inactive
same,Potency,[2],inactive
C[C@]1(CO)CN(c2cc(C(=O)Nc3ccc4c(c3)-c3c(c(C(N)=O)nn3-c3ccc(F)cc3)CC4)c(Cl)cn2)C[C@@]1(C)CO,outcome,[1],inactive
same,Potency,[2],inactive
Cc1cc(C(=O)N2CCN(c3cccc(Cl)c3)CC2)n(-c2ccccc2)n1,outcome,[1],inactive
same,Potency,[2],inactive
CC1(C)O[C@@H]2C[C@@H]3[C@H]4C[C@@H](F)C5=CC(=O)C=C[C@]5(C)[C@@]4(F)[C@@H](O)C[C@]3(C)[C@]2(C(=O)CO)O1,outcome,[1],inactive
same,Potency,[2],inactive
CC=CC1=C(C(=O)O)N2C(=O)[C@H](NC(=O)[C@H](N)c3ccc(O)cc3)[C@@H]2SC1,outcome,[1],inactive
same,Potency,[2],inactive
Nc1ccc(C(=O)c2cc3c(ccc4ccccc43)[nH]2)cc1,outcome,[1],inactive
same,Potency,[2],inactive
Cc1c(CN2CCN(S(C)(=O)=O)CC2)sc2c(N3CCOCC3)nc(-c3cnc(N)nc3)nc12,outcome,[1],inactive
same,Potency,[2],inactive
same,Potency,[6],inactive
same,Potency,[7],10.7 µM (active)
Clc1cccc(-c2nnnn2Cc2cccnc2)c1Cl,outcome,[1],inactive
same,Potency,[2],inactive
same,Potency,[6],inactive
CC[C@H]1CN2CCc3cc(OC)c(OC)cc3[C@H]2C[C@@H]1C[C@@H]1NCCc2cc(OC)c(OC)cc21,outcome,[1],inactive
same,Potency,[2],inactive
